Assay results taken from the supplement of paper PMC6555819.

Legend:
Experiment in all cases: PBM binding z-score (relative to random genomic background probes); higher = stronger binding; sequences stand for … in GC…GCGATTGACAGCGTAGAATGAAGG
[1] = test system: RARb homodimer (NR concentration 270 nM)
Outline: (§1)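 Binding buffer was PBS pH 7.4 with 2% milk, 0.02% Triton X-100, 1 mM DTT, 0.2 mg/mL BSA and 0.4 mg/ml salmon testes DNA. In it, ligand-free nuclear receptor dimers were incubated 1 h on custom Agilent 4×180K protein-binding microarrays carrying double-stranded probes. Antibodies against each partner (one per run) detected binding, and z-scores were calculated against random background probes after regression normalization of scanned fluorescence.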

[2] = test system: RARg:RXRa (NR concentration 270 nM, RXRa partner concentration 90 nM)
Outline: as §1

[3] = test system: RARg homodimer (NR concentration 270 nM)
Outline: as §1

[4] = test system: RXRa DBDmut IVT, anti-RXR (DBD mutation: RXRa K156A/R161A, NR concentration 90 nM)
Outline: as §1

[5] = test system: RXRa homodimer (NR concentration 180 nM)
Outline: as §1

[6] = test system: THRa:RXRa (NR concentration 90 nM, RXRa partner concentration 90 nM)
Outline: as §1

[7] = test system: THRa homodimer (NR concentration 90 nM)
Outline: as §1

[8] = test system: VDR homodimer (NR concentration 270 nM)
Outline: as §1

Sequence	PBM binding z-score [1]	PBM binding z-score [2]	PBM binding z-score [3]	PBM binding z-score [4]	PBM binding z-score [5]	PBM binding z-score [6]	PBM binding z-score [7]	PBM binding z-score [8]
CCTTACGGGGCACGAGGTTATAGCACGACGAGCG	1.27	2.07	1.74	-0.444	1.92	1.48	0.0456	0.346
GCTGGTAGGTCAACTGATGGTCAGCTAAAGCTCG	3.79	5.73	5.34	1.57	3.65	2.54	0.0326	0.11
TCTGGTTGGTCACGGAGGTCACACACGACGGGTA	4.58	4.91	5.28	0.702	4.97	3.58	2.93	3.66
ATCGAAAGGTCGAAGGTGAGTATTCCCACCCGAA	2.4	4.36	3.76	1.17	5.41	2.13	0.00651	0.282
CGTCCAAGGTCATAGGAGGTCAGTCAAGACAGAT	5.57	6.78	7.57	3.37	6.76	5.43	3.34	4.33
CAAACTAGGCCAAGAGGTCAAAGTCCGCTTCCCG	4.79	5.84	5.21	2.07	6.52	3.75	1.81	3.94
TCGAGTAAGTTAGTCGGGGCATTCAGCCAACATA	-0.375	-0.647	-0.674	0.38	-0.255	0.0972	-0.58	-0.125
